Measured values: the supplement of paper PMC3334620
The full ranking holds about 33,000 sequences; the median of “E-score (-0.5 to 0.5)” is about -0.016, and the highest 2% start at about 0.32. Many of the other results were omitted from the sample, so the highest values are more common in it than they were.

What follows are sequences tested against T1, Stp1 (UniProt B3LFK1) (assay: PBM E-score (8-mer binding enrichment) (E-score (-0.5 to 0.5)); higher = stronger / more preferred TF binding). Settings: protein concentration: 200 nM; construct: GST-full length.
T1 sequence: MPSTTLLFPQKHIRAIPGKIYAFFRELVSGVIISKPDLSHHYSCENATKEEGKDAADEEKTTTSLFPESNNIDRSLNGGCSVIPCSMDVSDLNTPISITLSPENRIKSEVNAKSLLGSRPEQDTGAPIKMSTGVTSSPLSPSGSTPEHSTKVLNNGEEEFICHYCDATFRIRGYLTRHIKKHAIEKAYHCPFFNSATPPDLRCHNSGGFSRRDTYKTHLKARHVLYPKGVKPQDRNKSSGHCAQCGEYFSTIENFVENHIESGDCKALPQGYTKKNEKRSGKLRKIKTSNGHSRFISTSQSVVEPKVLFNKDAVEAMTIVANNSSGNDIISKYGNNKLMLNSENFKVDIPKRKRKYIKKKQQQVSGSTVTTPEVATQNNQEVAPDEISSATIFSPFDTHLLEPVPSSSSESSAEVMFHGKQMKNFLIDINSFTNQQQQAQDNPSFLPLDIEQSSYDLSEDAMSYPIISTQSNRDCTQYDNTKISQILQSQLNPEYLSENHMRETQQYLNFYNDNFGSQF
Description: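 Universal 'all 10-mer' protein binding microarrays (Agilent AMADID 015681) probed with GST-tagged S. cerevisiae TFs (full-length or DBD) made by in vitro transcription/translation (PURExpress), about 100-200 nM. Bound TF was detected with fluorescent anti-GST. Each ungapped 8-mer (which stands for itself and its reverse complement) is scored by the PBM enrichment score (E-score), a modified Wilcoxon-Mann-Whitney statistic from -0.5 to +0.5, computed with the Universal PBM Analysis Suite. Scale: above 0.35 generally sequence-specific binding.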

Sequence	PBM E-score
AGGGAAAA	0.0119
GCCGTGCA	0.478
GCCGCGTA	0.465
CGGCTTCC	0.211
CAAGCCCA	-0.0787
ATGCCTCG	0.412
ACGCCTTG	0.348
ACCTGGAT	-0.266
AGTATTGA	0.0696
CCTTTTGC	0.214
GAAATGCA	-0.0558
AACGGCTG	0.0994
CAATGCCG	0.374
AAAGCCGG	0.135
AGGGCGCG	0.369
AATCGCTC	-0.292
CCCGTTCC	-0.00751
CTGGCACA	-0.187
TATAGCGA	-0.151
CCGGCTTC	-0.0259
GGGTTCCA	-0.286
AAGGCGTC	0.296
AAGTGCCG	0.453
ACCGCAGC	-0.119
GAGTACGA	0.0292

Sequence	PBM E-score
CCCGGCGG	-0.317
AGCCAAAC	0.00731
GCGCCGAC	0.309
ACCGCGGG	0.0822
GGCACCAC	0.324
AGTTTGGA	0.0815
ATGGCTCG	-0.0567
ATTGCTAA	0.0687
GCGGCAAC	0.384
AATCGCCC	0.0762
CCCTGTCG	0.0867
GCTTGAAC	0.111
GGCCGTGA	0.126
ATGGTTGC	-0.177
GCTATCCA	-0.0017
TCGCCGCA	0.448
AGCCGCAA	0.188
CGTGTGGA	0.016
AATCATTC	0.146
TGGGACAA	-0.23
CCGCGTCG	0.355
AAGGCGAA	0.197
GGCGCCAA	0.379
AAAGGTAC	-0.00049
GCAGGCAC	0.0604

Sequence	PBM E-score
AACTGGAT	0.0626
AGCGGAAC	-0.0267
AAATTCCG	0.126
CACGGTCC	-0.109
AGCCGCGG	0.376
GAGAACAA	0.145
GGGCAGAA	0.0536
CCTGGCCG	-0.105
AAGGCTCA	0.16
ATGTGGCG	0.322
ACCGTACA	0.117
AAAGCGGG	-0.19
GGGGCACA	0.0124
ACGTTCCG	-0.106
ACCACGGG	-0.0439
AGCGAAAG	-0.138
AGACAACG	0.0214
CAAAGACG	0.0347
AAGGCGAT	0.329
AGAGGCAT	0.242
AGCATCGA	-0.0592
GCCGTTGA	0.383
AGAACATA	0.00125
TCGTACAA	0.157
CATTAAAA	0.245

Sequence	PBM E-score
GATCTTCA	-0.025
TCTCGGCA	0.045
CAGTAACG	0.0111
CGCCGTCA	0.216
CCGCGGTC	-0.0134
GATGCCGC	0.466
CGCGAGGA	-0.0281
AAAAGGCC	0.174
GCCGTGGA	0.402
ACCAGATG	-0.146
AAAGCGGA	0.0227
ATAAGGCA	0.299
AAGCCGCA	0.386
CCCCAGTC	-0.324
CCACCTAG	-0.373
AGCAAGGC	0.29
GAAGGCAC	0.368
GCCGAACA	0.114
TACGGCGA	0.473
CCACGGAA	0.198
AGCGCGAC	-0.149
ACCGTGGA	0.0243
CCAGTGCC	0.179
GGCATTAA	0.319
ATTGTGCA	0.162

Sequence	PBM E-score
CACAGCCC	-0.172
GGCCTCAC	-0.00507
AGTGGGTG	-0.0322
AACGGCCC	0.235
ATGTGCCC	0.0678
AGTGCCTG	-0.0958
GTGCCCAC	-0.00488
GTCCTGTA	-0.121
CTAAACTA	-0.0468
GCAGACCC	-0.107
CACACGGA	0.253
GGTTTGAA	0.0901
TCCTTGCA	-0.0871
CATTGGAC	-0.155
TGACGGCA	0.175
CGCGGCTC	0.464
CCGCGGGA	0.218
ACGGCTGG	0.139
CTGGTGCC	0.252
CAAACGGG	0.175
AAGACGCT	-0.13
ATGCGGTG	-0.103
GAGGCGCC	0.414
CAGGCGGC	0.3
AAAACGGA	0.201

Sequence	PBM E-score
AAGGCACT	0.323
GAGGCGGA	-0.00688
TCGGCTCA	-0.0668
CCGCGCGG	0.469
TAATAGTA	0.24
ATCTCCTA	-0.214
GCCGGCAC	0.273
AAACGCCA	0.345
CTAGCGCC	0.16
CTGCACCA	-0.199
AAAAGGCT	0.0632
GAATCTCC	-0.122
CCGCCGGC	0.165
ACCGTAAC	0.0376
CACGGCAG	0.428
ACCAGGCT	-0.326
ATGCCGAG	0.31
AGGCGCCC	0.232
CAGTCTGA	-0.0528
CACAGTAA	0.209
CGGCGCCC	0.38
CAGGGCGC	0.363
GCGTGCCA	0.206
CGGCGTTA	0.454
CACACGGG	0.235

Sequence	PBM E-score
CAAGGCCG	0.103
AATGCCGG	0.137
ACCACTAT	-0.127
AGATCCAA	0.0566
TACAGAAA	0.212
ACCGGCTG	-0.0577
ATACAGCC	-0.0239
ATTGTGCC	0.322
AGGGAGCA	-0.403
CGGCACCA	0.462
ATGAAGAC	0.0861
CTGCCGCA	0.347
AAGGCATG	0.158
CCCGGCTA	-0.148
ACGCGGAC	0.0606
CTGCGAAG	-0.175
AGATGCCG	0.397
ATCGTCTG	0.0798
GAGGCACC	0.239
CTCGACAA	-0.0792
CAAAGCCA	0.0366
GCGGCCCC	0.176
